Test results reported in the supplement of paper PMC10849652.
Targets with a hit are over-represented here; the source holds about 7,900 in all. About 0.6% of all pairs of compound and target were hits.

The targets below were run with COC(=O)N[C@@H](C)CNc1nccc(-c2cn(C(C)C)nc2-c2cc(Cl)cc(NS(C)(=O)=O)c2F)n1 [encorafenib] (assay: log2 fold change, soluble protein after heating vs DMSO (PISA); higher = thermal stabilisation; K562 cells, 10 uM, 30 min; active = over 0.2 and 3.5 SD of the protein, either way, in both replicates (recomputed)).
How it was run: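 Soluble protein was defined as the supernatant after 21,000xg for 90 min. It came from K562 cells at 2×10^6 cells/mL given 10 μM compound for 30 min, heated in aliquots for 3 min across 48°C-58°C, pooled, and extracted in PBS with 0.5% NP-40 at 4°C, and was quantified by TMTpro 16plex LC-MS/MS with equalised channel sums. Thermal stability against control samples, from duplicates, is reported as log2 fold change.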

UniProt Q9H1H9, sequence (Q9H1H9 whole entry, looked up): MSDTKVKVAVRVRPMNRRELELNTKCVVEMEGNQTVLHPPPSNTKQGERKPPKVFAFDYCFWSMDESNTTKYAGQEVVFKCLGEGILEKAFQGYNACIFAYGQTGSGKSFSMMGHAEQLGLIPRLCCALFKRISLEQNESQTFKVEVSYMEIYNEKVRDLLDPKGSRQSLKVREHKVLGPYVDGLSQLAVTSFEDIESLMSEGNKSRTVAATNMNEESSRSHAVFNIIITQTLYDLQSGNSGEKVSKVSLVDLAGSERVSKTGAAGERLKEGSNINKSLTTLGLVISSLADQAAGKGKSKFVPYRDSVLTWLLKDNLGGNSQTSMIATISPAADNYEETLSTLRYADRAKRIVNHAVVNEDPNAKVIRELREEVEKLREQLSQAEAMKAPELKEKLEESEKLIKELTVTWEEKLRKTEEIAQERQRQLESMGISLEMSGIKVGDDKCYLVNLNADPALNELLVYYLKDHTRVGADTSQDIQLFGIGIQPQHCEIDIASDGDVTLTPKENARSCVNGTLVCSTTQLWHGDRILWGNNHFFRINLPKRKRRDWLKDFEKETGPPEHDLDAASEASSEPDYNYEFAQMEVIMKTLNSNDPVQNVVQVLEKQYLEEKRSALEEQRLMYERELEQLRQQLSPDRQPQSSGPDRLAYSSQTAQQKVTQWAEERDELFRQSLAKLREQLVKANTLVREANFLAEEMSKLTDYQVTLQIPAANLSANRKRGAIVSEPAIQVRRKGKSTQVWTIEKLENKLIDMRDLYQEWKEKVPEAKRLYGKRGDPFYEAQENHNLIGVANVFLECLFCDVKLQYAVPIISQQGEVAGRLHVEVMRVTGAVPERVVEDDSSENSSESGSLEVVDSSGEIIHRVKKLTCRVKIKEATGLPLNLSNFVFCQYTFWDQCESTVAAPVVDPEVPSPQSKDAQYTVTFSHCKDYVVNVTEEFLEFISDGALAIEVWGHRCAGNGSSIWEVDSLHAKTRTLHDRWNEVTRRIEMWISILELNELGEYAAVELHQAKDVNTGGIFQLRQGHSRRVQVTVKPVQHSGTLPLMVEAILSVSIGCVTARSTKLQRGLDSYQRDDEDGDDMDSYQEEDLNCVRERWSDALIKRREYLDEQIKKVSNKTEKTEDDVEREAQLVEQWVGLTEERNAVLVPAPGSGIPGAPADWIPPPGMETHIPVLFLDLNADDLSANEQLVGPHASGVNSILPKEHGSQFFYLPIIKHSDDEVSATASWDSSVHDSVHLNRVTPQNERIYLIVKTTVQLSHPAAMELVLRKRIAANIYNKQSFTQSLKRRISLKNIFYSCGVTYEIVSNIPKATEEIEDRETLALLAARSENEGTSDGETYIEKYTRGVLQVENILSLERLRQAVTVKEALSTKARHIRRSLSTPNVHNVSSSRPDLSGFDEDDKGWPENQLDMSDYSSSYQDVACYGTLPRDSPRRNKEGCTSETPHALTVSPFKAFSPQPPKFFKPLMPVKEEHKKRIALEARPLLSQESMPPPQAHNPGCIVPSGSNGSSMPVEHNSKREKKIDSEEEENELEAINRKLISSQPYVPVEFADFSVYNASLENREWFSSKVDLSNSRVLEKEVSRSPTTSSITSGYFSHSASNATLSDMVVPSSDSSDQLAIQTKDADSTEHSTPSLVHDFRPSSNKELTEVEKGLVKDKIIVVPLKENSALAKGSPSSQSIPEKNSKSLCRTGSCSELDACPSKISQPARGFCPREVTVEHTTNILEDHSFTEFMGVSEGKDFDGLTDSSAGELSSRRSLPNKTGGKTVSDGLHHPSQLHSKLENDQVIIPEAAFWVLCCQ
UniProt Q14681, sequence (Q14681 whole entry, looked up): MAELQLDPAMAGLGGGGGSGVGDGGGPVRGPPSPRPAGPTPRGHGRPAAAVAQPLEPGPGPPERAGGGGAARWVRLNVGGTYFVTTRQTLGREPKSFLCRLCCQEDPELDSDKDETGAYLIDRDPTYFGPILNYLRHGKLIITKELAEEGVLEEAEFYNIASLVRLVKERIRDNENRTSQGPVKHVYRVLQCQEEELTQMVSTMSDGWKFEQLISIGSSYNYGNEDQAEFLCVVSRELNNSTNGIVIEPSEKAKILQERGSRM
UniProt Q8IVT5, sequence (Q8IVT5 whole entry, looked up): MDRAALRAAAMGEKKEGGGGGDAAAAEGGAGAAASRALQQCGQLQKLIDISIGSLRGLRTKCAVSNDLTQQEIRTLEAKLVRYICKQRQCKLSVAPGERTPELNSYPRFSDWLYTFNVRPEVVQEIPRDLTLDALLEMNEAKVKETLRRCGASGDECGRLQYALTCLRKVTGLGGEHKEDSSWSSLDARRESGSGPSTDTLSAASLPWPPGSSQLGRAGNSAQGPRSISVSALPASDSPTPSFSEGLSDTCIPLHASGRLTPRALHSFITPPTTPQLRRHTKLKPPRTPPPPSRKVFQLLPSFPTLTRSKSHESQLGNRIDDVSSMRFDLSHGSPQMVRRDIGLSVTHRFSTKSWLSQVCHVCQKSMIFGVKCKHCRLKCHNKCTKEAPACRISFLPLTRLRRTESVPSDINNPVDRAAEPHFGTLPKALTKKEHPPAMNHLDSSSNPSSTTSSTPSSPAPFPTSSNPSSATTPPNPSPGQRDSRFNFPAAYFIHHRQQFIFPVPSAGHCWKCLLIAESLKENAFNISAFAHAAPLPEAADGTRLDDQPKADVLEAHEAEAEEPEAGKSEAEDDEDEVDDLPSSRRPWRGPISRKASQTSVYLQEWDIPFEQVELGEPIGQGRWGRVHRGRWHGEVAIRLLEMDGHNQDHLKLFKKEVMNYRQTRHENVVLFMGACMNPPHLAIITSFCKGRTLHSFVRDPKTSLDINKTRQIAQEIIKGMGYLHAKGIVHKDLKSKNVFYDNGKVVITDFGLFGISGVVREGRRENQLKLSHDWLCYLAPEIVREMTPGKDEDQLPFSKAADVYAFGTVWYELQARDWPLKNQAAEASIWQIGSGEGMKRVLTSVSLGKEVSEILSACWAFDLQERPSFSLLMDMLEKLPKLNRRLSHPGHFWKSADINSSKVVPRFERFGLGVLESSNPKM
UniProt Q9Y383, sequence (Q9Y383 whole entry, looked up): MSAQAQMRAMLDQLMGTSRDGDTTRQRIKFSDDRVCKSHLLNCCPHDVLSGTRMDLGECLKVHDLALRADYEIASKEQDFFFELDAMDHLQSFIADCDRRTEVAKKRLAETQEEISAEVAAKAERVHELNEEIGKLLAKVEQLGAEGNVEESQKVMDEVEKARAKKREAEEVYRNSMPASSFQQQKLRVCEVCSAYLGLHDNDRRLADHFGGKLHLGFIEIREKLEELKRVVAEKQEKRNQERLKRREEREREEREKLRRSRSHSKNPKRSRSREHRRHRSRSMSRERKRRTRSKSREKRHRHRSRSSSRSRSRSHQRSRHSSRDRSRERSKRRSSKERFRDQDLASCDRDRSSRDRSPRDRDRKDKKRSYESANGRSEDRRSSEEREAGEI
UniProt P07948, sequence (P07948 whole entry, looked up): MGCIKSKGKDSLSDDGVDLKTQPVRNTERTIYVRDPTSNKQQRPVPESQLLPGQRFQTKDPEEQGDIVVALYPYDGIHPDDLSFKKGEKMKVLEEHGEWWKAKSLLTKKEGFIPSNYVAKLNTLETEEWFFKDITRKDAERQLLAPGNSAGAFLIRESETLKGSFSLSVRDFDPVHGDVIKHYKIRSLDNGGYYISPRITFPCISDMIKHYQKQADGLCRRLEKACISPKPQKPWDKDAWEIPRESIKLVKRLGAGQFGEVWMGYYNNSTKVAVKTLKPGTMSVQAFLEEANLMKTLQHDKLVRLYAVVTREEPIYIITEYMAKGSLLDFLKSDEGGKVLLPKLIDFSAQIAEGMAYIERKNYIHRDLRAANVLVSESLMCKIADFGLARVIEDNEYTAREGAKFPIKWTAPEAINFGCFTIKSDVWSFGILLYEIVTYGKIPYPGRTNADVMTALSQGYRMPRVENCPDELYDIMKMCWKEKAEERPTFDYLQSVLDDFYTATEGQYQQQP
UniProt P27448, sequence (P27448 whole entry, looked up): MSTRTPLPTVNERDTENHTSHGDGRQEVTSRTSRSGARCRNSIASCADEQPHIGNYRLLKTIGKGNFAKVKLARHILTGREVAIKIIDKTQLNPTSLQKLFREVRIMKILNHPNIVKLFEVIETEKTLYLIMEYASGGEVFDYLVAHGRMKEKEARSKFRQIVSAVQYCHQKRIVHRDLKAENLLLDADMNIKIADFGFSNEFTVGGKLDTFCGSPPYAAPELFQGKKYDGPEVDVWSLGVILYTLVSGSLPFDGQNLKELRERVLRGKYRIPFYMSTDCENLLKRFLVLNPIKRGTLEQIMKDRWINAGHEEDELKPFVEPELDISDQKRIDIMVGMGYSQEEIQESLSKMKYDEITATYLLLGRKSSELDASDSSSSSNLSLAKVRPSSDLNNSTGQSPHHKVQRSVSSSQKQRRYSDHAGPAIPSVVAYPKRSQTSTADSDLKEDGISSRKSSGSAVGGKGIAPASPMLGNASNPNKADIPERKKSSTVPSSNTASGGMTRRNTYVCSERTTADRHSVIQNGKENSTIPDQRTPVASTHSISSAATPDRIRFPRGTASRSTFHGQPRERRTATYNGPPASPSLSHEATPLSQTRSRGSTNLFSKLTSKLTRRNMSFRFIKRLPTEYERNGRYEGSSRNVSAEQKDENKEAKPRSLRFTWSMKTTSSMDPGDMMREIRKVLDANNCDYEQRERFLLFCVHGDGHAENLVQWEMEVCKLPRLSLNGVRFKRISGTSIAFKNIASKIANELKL
UniProt Q07820, sequence (Q07820 whole entry, looked up): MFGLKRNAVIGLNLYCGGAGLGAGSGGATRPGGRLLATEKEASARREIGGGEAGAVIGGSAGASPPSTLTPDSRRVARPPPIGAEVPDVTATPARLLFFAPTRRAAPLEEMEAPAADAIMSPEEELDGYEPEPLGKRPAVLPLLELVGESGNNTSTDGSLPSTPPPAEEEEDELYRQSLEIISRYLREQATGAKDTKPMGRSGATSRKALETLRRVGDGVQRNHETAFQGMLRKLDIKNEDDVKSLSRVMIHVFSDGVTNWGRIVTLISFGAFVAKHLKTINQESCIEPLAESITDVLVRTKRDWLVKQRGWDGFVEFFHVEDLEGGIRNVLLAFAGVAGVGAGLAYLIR

log2 fold change, inactive:
IWS1 (UniProt Q96ST2) -0.1
LUC7L2 (UniProt Q9Y383) 0.065
MARK3 (UniProt P27448) 0.096
MIEF1 (UniProt L0R8F8) 0.008
KIF11 (UniProt P52732) 0.174
LPIN3 isoform 2 (UniProt Q9BQK8) 0.051
INPP5B (UniProt P32019) -0.151
LNPEP (UniProt Q9UIQ6) -0.008
KDM1A isoform 2 (UniProt O60341) 0.052
IPO13 (UniProt O94829) 0.039
MIEF1 (UniProt Q9NQG6) 0.023
KDELR2 (UniProt P33947) -0.005
KTN1 (UniProt Q86UP2) 0.137
KHDRBS1 (UniProt Q07666) -0.009
KSR1 (UniProt Q8IVT5) 0.081
LUC7L3 (UniProt O95232) 0.028
LAMP2 (UniProt P13473) -0.026
MED1 (UniProt Q15648) 0.009
MICU2 (UniProt Q8IYU8) 0.073
ILK (UniProt Q13418) 0.03
KIF13A (UniProt Q9H1H9) -0.025
KIF3A (UniProt Q9Y496) 0.003
KDM5D isoform 3 (UniProt Q9BY66) 0.198
KIAA1324L (UniProt A8MWY0) 0.015
MIER1 isoform 12 (UniProt Q8N108) -0.004
MIA2 (UniProt Q96PC5) 0.07
LIMA1 isoform 4 (UniProt Q9UHB6) 0.017
METTL18 (UniProt O95568) 0.108
KIF21A isoform 4 (UniProt Q7Z4S6) 0.175
LUC7L (UniProt Q9NQ29) 0.039
KEL (UniProt P23276) -0.061
LEO1 (UniProt Q8WVC0) -0.033
LARP4 isoform 4 (UniProt Q71RC2) 0.086
MFF (UniProt Q9GZY8) 0.015
MFN1 (UniProt Q8IWA4) 0.038
MCL1 (UniProt Q07820) 0.004
LYN (UniProt P07948) 0.009
ILVBL (UniProt A1L0T0) 0.059
KCTD2 (UniProt Q14681) -0.128
